NR3A LBD binder: modulators (binders) of human NR3A ligand-binding domain; NR3A LBD differential scanning fluorimetry, Tm shift; 0% = protein alone, 100% = glycine-bound protein; Tm shift relative to glycine control, % at 25 µM; 2.5% of 340,000 active; AID 1259313;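 active = melting temperature shift of at least 10% of the positive control shift, at one fixed dose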
Cardio protect: protects H9c2 cardiomyocytes from peroxide injury; H2O2 injury protection, ATPLite, 2 h; protection from H2O2 cell death, % at 20 µM; 0.63% of 360,000 active; AID 588492;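 active = compounds giving at least 50% protection of heart cells from peroxide-induced death in the single-dose screen, raw or plate-pattern-corrected value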
AI-2 QS mod: modulates the Vibrio harveyi AI-2 quorum sensing system | Vibrio harveyi JMH597 AI-2 luminescence/OD600 ratio, 9 h; hits give low values; strain lacks LuxN and CqsS sensors; 0 = neutral-control median | activity change, % at 7.5 µM | 0.4% of 300,000 active | AID 2094; in the data active = activity change below about -75%, passing the limit was not always enough;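 also: luminescence divided by OD600 gain over 9 h not by final OD600 alone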
SUMO Mot1 rescue: inhibitors of SUMOylation pathway: yeast Mot1-301 growth rescue; S. cerevisiae Mot1-301 growth rescue, ATP luminescence, 38.5C; percent above DMSO median, 100 means doubled; growth rescue, % at 18.8 µM; 1% of 320,000 active; AID 2716;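 active = every valid replicate shows activation above 250% relative to neutral control wells; inactive = the rest, any valid replicate at or below 250%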
AHR activator: activators of human aryl hydrocarbon receptor; P35869; AHR-responsive luciferase reporter cells, luminescence; activation, % at 5 µM; 2.5% of 320,000 active; AID 2796; in the data active = activation above about 47%
NTR1 ag: NTR1 (human) agonism; NTR1-U2OS beta-arrestin-GFP spot imaging, agonist mode; activation, % at 20 µM; 0.17% of 330,000 active; P30989;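 active = activation at or above 40% of the spot to cytoplasm intensity ratio, with at least 20 cells analyzed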
Target sequence (P30989 whole entry, looked up): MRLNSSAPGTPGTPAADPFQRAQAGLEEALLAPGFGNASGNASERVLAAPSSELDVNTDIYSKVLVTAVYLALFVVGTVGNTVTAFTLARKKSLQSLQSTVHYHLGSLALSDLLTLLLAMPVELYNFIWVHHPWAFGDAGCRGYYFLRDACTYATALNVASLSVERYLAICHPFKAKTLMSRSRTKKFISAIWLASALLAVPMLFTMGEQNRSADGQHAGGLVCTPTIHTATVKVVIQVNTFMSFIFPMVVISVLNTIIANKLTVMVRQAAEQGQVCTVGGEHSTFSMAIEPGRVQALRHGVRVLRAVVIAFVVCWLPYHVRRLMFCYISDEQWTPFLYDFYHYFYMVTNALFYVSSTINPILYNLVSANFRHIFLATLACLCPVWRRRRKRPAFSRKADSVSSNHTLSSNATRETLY
Hits are given with their value; . = inactive; / = not tested or not shown. Compounds with a hit are over-represented: about 6.2% of the library has one in this group of screens.

SMILES	NR3A LBD binder	Cardio protect	AI-2 QS mod	SUMO Mot1 rescue	AHR activator	NTR1 ag
COc1cc(NC(=O)c2ccc3c(SCC(=O)O)c4c(nc3c2)CCCC4)cc(OC)c1OC	.	.	.	/	.	.
COc1cccc(C(=O)NCC(C)(C)SCc2ccc(F)cc2)c1	10	.	.	.	.	.
O=C(Nc1ccc([N+](=O)[O-])cc1Cl)c1cccc([N+](=O)[O-])c1	/	.	/	/	/	/
Cc1cc2nc(CCN(Cc3cccnc3)C(=S)Nc3ccccc3)[nH]c2cc1C	.	.	.	.	.	.
CCc1ccc(/C(C)=N\Nc2ccc([N+](=O)[O-])cc2)cc1	.	.	.	.	.	.
CCCCOc1ccc(C(=O)NCC(=O)NCCOc2ccccc2OC)cc1	.	.	/	.	.	.
N#Cc1c2ccc(OCC(=O)NCc3ccco3)cc2n2ccccc12	.	.	.	.	.	.
CCOc1ccc(NC(=O)c2ccc(NS(=O)(=O)c3cccc4cccnc34)cc2)cc1	17	.	/	/	/	/
Cc1ccccc1NC(=O)/C(C#N)=C/c1ccsc1	.	.	.	.	70	.
C/C(=N\NC(=O)c1nnn(-c2nonc2N)c1-c1cccs1)c1cccnc1	.	.	.	.	63	.
O=C(CCc1nc2ccccc2c(=O)[nH]1)N1CCN(S(=O)(=O)c2ccc(F)cc2)CC1	.	86.5	/	.	.	.
CS(=O)(=O)c1ccc2nc(NC(=O)CCNC(=O)c3ccc(Cl)cc3)sc2c1	.	.	/	/	/	.
COC(=O)CC1=NC(=O)CS1	11	.	.	.	.	.
Cn1c(=O)c2c(nc3n2CC(COc2ccccc2)O3)n(C)c1=O (stereo unspecified)	.	.	.	.	/	.
CNC(=O)Cn1nc(-c2ccc(Cl)cc2)c2ccccc2c1=O	.	.	.	.	.	.
Cc1ccc2nc(Cl)c3nnnn3c2c1	.	.	-86	382	.	.
Cc1ccc(C(=O)NC(=S)Nc2cccc(-c3nc4ccccc4s3)c2)cc1	.	.	.	.	.	.
CNc1cccc(-c2ccc(N3CCN(C)CC3)nc2)n1	/	.	/	/	/	/
Cc1ccc(-c2nc3ccccc3s2)cc1NC(=S)NC(=O)/C=C/c1ccco1	.	.	.	.	.	.
COC(=O)c1ccc(C(=O)OC)c(NC(=O)COC(=O)C23CC4CC(CC(O)(C4)C2)C3)c1	.	88	.	.	.	.
COc1ccccc1CNC(=O)CSc1ccc(C)cc1	.	.	.	/	.	.
O=C(O)c1ccc(CSc2nnc(COc3ccccc3)o2)cc1	.	.	.	.	.	.
CSc1ccccc1-c1nnc(-c2ccccc2)o1	.	.	.	.	.	.
CCN(CC)C(=O)CSc1nc2c(c(-c3cccnc3)c1C#N)CCCC2	.	.	.	.	67	.
COc1cccc(Nc2nc(-c3ccccc3)nc3ccccc23)c1	37	.	.	.	54	.
SMILES	NR3A LBD binder	Cardio protect	AI-2 QS mod	SUMO Mot1 rescue	AHR activator	NTR1 ag
COc1cc(C(=O)NC(C)c2ccc(-n3ccnc3)cc2)cc(OC)c1C (stereo unspecified)	.	.	.	.	.	.
COC(=O)[C@@]12CCCCN1[C@H](c1ccc(-c3cccc(Cl)c3)cc1)[C@@H]1C(=O)N(C)C(=O)[C@@H]12	.	.	/	.	.	.
Clc1ccccc1/C=N/NC1=Nc2cccc3cccc1c23	19	.	.	.	.	.
CC(=O)Oc1c(Br)cc(N(C(C)=O)S(=O)(=O)c2ccccc2)c2ccccc12	.	.	.	.	47.6	.
O=C(Nc1ccc(-c2csc(Nc3ccccc3)n2)cc1)c1cc([N+](=O)[O-])cc(C(F)(F)F)c1	24	.	.	.	.	.
Cc1ccc(N2C(=O)C(Cl)=C(NCCO)C2=O)c(C)c1	361.4	.	.	.	.	.
c1ccc(CNC2CC3CCC2C3)cc1 (stereo unspecified)	.	.	/	/	/	/
O=c1c2c(nc3c(-c4ccc(Cl)cc4)c[nH]n13)CCCC2	.	.	.	.	67	.
Cc1ccc2[nH]cc(CCNC(=O)c3ccco3)c2c1	.	.	.	.	97	.
CCOC(=O)c1sc(N/N=C/c2cc(Br)c(O)c(OC)c2)nc1C	14	.	.	.	67	.
Cc1ccc(NC(=O)CCC(=O)N/N=C/c2ccccc2O)cc1	.	52	.	.	.	.
O=C(NCCc1cccc(Cl)c1)c1cccc([N+](=O)[O-])c1	.	.	.	.	.	.
CCCCCCNC1=NCCS1	.	.	.	720	.	.
COc1ccc(CC(=O)Nc2ccc(S(=O)(=O)Nc3cc(C)on3)cc2)cc1	.	.	-92	.	.	.
CCOC(=O)N1CCN(CC(=O)Nc2nccs2)CC1	/	.	/	/	/	/
COc1ccccc1CN(C)C(=O)COC(=O)c1cc(C)oc1C	.	.	/	/	/	.
O=C(NCc1cccc(C(F)(F)F)c1)c1ccc2nc([C@@H]3O[C@H](CO)[C@@H](O)[C@H]3O)[nH]c2c1	/	.	/	/	/	/
CCOc1ccccc1-c1nc(C(N)=O)c2[nH]c(=O)n(-c3cccc(C)c3)c2n1	.	.	.	.	64	.
Cc1cccc(C(=O)NC(C(=O)Nc2nc(-c3ccccn3)cs2)C(C)C)c1 (stereo unspecified)	.	66	.	.	.	.
Cc1cc(C)n(-c2nc3ccccc3nc2Nc2ccc3c(c2)OCO3)n1	.	.	.	.	76	.
COc1cc(NC(=S)Nc2ccccn2)cc(OC)c1OC	.	.	.	.	77	.
COc1ccc(/C=N/Nc2ccc(C(=O)O)cc2)cc1Br	.	.	-96.1	.	.	.
CC1(C)ON=C(c2cccc(F)c2)NC1=O	/	.	/	/	/	/
c1ccc2c(Nc3nncs3)c3ccccc3nc2c1	.	.	.	314	.	.
CCCOc1ccc(-c2nc(C#N)c(NCCCn3ccnc3)o2)cc1	.	.	.	.	.	.
SMILES	NR3A LBD binder	Cardio protect	AI-2 QS mod	SUMO Mot1 rescue	AHR activator	NTR1 ag
COc1ccccc1-c1csc(NC(=O)c2ccc(N3C(=O)CCC3=O)cc2)n1	34.0	.	.	.	.	.
COc1ccc(-n2cc(-c3ccccc3)[nH]c2=S)cc1	.	.	.	.	55.1	.
CC1=NN(c2nc(-c3ccc(C)cc3)cs2)C(=O)C1N=Nc1cccc(O)c1 (stereo unspecified)	11.6	.	.	.	.	.
COc1cc2c(cc1NC(=O)CSc1nc3ccccc3[nH]1)oc1ccccc12	14	.	.	.	.	.
Cc1nc2ccc(C(=O)NCCc3c[nH]c4ccccc34)cn2c1N(C)C(=O)CCc1ccccc1	/	.	/	/	/	/
Cc1ccccc1C(=O)N1CCC2CC1c1cc(Cl)ccc12 (stereo unspecified)	.	.	/	/	/	/
OC(COCC(F)(F)C(F)(F)C(F)(F)C(F)F)Cn1c2ccc(Cl)cc2c2cc(Cl)ccc21 (stereo unspecified)	19	.	.	.	.	.
NC(=NCCc1c[nH]c2ccccc12)NC(=O)c1ccc(F)cc1	38.4	.	.	.	.	.
